The text below walks through data of PubChem BioAssay (EPA / NIEHS).

Results filed as inconclusive are left out. Activity calls are given as the source filed them. Rule for the calls: active = hit-call score of the fitted dose curve at least 0.9, where 1 is the maximum; inconclusive = response in the unintended direction; inactive = score below 0.9.

Chain of human Thyroid Receptor Alpha (TRa), THRA (gene 7067) (P10827 whole entry, looked up): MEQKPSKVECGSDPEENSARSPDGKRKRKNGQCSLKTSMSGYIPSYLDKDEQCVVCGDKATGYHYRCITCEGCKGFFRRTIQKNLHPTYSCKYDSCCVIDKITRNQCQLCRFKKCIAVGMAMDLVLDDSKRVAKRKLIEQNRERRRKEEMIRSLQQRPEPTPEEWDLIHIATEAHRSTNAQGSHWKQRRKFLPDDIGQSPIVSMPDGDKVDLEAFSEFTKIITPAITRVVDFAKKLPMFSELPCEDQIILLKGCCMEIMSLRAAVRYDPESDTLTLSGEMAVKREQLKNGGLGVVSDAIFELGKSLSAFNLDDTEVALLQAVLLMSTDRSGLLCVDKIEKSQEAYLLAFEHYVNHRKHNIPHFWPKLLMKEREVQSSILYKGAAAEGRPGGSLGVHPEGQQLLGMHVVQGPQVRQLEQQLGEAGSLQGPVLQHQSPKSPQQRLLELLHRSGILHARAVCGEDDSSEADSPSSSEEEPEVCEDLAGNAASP
Chain of guinea pig Sigma Receptor, Non-selective Binding, SIGMAR1 (gene 100135589) (Q60492 whole entry, looked up): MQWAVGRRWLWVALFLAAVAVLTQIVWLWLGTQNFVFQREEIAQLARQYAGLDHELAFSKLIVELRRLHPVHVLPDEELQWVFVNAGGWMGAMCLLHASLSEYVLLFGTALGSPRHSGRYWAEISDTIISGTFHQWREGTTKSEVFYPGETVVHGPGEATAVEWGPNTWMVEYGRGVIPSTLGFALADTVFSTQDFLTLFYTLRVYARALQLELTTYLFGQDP
Chain of Glucocorticoid receptor (Homo sapiens) (P04150 whole entry, looked up): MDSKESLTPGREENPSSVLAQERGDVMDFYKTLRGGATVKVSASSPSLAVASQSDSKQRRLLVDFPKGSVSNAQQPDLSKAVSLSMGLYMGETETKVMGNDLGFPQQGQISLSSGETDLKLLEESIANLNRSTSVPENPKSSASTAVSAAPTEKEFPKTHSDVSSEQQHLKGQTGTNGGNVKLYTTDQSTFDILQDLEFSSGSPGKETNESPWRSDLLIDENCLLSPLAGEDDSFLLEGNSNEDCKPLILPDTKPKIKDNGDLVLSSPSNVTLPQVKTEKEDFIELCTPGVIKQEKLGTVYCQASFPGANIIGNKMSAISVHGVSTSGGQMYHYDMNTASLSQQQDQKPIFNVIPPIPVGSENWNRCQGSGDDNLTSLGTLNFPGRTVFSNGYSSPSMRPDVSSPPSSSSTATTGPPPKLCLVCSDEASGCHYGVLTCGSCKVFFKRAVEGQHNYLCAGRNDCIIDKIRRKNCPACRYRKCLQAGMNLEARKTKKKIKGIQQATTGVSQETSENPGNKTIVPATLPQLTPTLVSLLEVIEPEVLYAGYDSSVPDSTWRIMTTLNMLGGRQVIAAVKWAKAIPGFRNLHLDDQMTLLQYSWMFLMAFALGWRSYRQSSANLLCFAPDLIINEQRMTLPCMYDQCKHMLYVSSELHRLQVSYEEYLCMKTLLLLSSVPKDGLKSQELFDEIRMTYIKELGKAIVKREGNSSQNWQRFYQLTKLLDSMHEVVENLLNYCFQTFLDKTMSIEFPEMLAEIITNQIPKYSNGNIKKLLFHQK

The first assay addresses human Thyroid Receptor Alpha (TRa), THRA (gene 7067) (UniProt P10827). Kind of assay: NVS_NR_hTRa_Antagonist: NovaScreen (NVS) Nuclear Receptor Binding Assay for human Thyroid Receptor Alpha Antagonism (TRa) (AID 2283362).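 Note: activity is loss of signal relative to DMSO baseline.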 In short, it runs like this: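 AlphaLISA chemiluminescent immunoassay readout, taken 1 h post-dosing in a cell-free system with extracted protein. Activity was scored as signal loss against DMSO negative control, from duplicate single-concentration (25 uM) testing followed by concentration-response follow-up.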
Turning to `CC(C)CCCCCCOC(=O)C1CCCCC1C(=O)OCCCCCCC(C)C` (configuration not stated), the compound was classed as inactive. On the same count and under the same terms, for `OC[C@H]1O[C@@H]2O[C@H]3[C@H](O)[C@@H](O)[C@@H](O[C@H]4[C@H](O)[C@@H](O)[C@@H](O[C@H]5[C@H](O)[C@@H](O)[C@@H](O[C@H]6[C@H](O)[C@@H](O)[C@@H](O[C@H]7[C@H](O)[C@@H](O)[C@@H](O[C@H]1[C@H](O)[C@H]2O)O[C@@H]7CO)O[C@@H]6CO)O[C@@H]5CO)O[C@@H]4CO)O[C@@H]3CO` the value was “inactive”. In the case of `c1ccc(C(O[C@@H]2CCCN(CCc3ccc4c(c3)OCO4)C2)c2ccccc2)cc1`, the call was inactive. The same measure, in the same setting: under `CC(C)C(=O)Nc1ccc([N+](=O)[O-])c(C(F)(F)F)c1` stands “inactive”.

The next assay has as its target Glucocorticoid receptor (Homo sapiens) (UniProt P04150). Briefly: NVS_NR_hGR: NovaScreen (NVS) Nuclear Receptor Binding Assay for human Glucocorticoid Receptor (GR) (AID 2283363).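 For AC50: activity is loss of specific radioligand binding signal relative to DMSO.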 The method, boiled down: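 Cell-free radioligand binding with extracted receptor protein, read by filter-based scintillation counting 16 hours after dosing. Loss of specific signal versus DMSO baseline was scored. Primary screen ran in duplicate at 25 uM; actives were followed up in concentration series.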
By AC50 is commonly meant the concentration at which the activity in the assay is half-maximal. With `C[C@]12C=CC(=O)C=C1CC[C@H]1[C@@H]3C[C@@H](O)[C@](O)(C(=O)CO)[C@@]3(C)C[C@H](O)[C@@]12F`, the half-maximal activity concentration (AC50) was 74.6 nM (active).

In the case of `CC[C@H](C)C(=O)O[C@H]1C[C@H](O)C=C2C=C[C@H](C)[C@H](CC[C@@H](O)C[C@@H](O)CC(=O)O)[C@H]21`, the half-maximal activity concentration (AC50) is 15500 nM (active). Consider `c1ccc(C(O[C@@H]2CCCN(CCc3ccc4c(c3)OCO4)C2)c2ccccc2)cc1`, for which the result was inactive.

A further assay has as its target guinea pig Sigma Receptor, Non-selective Binding, SIGMAR1 (gene 100135589) (UniProt Q60492). Kind of assay: NVS_OR_gSIGMA_NonSelective: NovaScreen (NVS) Nuclear Receptor Binding Assay for guinea pig Sigma Receptor, Non-selective Binding (AID 2283367). In short, it runs like this: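 Guinea pig brain membranes, cell-free radioligand binding; read 1 h after dosing by filter-based scintillation counting. Loss of signal vs DMSO baseline taken as displacement. Primary screen single concentration 25 uM in duplicate; actives retested in concentration series.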
For `CCCCCCCCCC`, the call was inactive. As to `c1ccc(C(O[C@@H]2CCCN(CCc3ccc4c(c3)OCO4)C2)c2ccccc2)cc1`, the AC50 was 2600 nM (active). For the compound `CC(C)C(=O)Nc1ccc([N+](=O)[O-])c(C(F)(F)F)c1`, the result was inactive. As to `CCn1nc(C)c2c1C(=O)NCC(c1ccc(O)cc1)=N2`, the call was inactive. As for `CCCCCCCCN(C)C`, the concentration at half-maximal activity (AC50) was 1880 nM (active).

For a further assay, the system named is guinea pig Dopamine Transporter (DAT), gene 100714898. Briefly: NVS_TR_gDAT: NovaScreen (NVS) Transporter Assay for guinea pig Dopamine Transporter (DAT) (AID 2283369).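 Note: active compounds lower bound radioligand signal relative to DMSO.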 In short, it runs like this:
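Cell-free striatal membrane prep (guinea pig), 2 h exposure, filtration + scintillation readout of radioligand binding. Single-point 25 uM duplicate; actives rerun singleton, top conc 50 uM.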
Regarding `CCCCCCCCCC`, the result was inactive. On to `c1ccc(C(O[C@@H]2CCCN(CCc3ccc4c(c3)OCO4)C2)c2ccccc2)cc1`, for which the half-maximal activity concentration (AC50) is 943 nM (active). With `CCn1nc(C)c2c1C(=O)NCC(c1ccc(O)cc1)=N2`, the result was inactive.

In another assay the target is Peroxisome proliferator-activated receptor gamma (Homo sapiens) (UniProt P37231). Kind of assay: NVS_NR_hPPARg: NovaScreen (NVS) Nuclear Receptor Binding Assay for human Peroxisome Proliferator-activated Receptor gamma (PPARg) (AID 2283370). In short, it runs like this: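 FP read-out, 2 h post-dose, cell-free extracted receptor protein. Signal loss vs DMSO negative control = binding activity. Single-conc duplicate HTS at 25 uM; concentration-response follow-up for actives.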
Chain of Peroxisome proliferator-activated receptor gamma (Homo sapiens) (P37231 whole entry, looked up): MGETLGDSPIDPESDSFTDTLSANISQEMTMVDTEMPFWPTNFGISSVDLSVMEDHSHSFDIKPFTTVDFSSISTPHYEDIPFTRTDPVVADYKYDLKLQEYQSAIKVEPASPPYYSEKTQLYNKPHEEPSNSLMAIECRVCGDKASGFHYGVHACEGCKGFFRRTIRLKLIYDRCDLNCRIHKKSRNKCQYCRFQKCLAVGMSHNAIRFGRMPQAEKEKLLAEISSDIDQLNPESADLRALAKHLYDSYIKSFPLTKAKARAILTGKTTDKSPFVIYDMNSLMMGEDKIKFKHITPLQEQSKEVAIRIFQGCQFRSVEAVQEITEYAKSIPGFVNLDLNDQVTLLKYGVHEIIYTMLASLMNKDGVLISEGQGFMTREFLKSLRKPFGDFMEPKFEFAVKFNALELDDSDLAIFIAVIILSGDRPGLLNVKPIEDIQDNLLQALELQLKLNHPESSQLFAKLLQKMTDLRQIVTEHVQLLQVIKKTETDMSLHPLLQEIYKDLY
On to `CCOc1ccc2[nH]cc(C(=O)NCc3ccccc3)c(=O)c2n1`, for which the compound was called inactive. Take `NC(=O)NN=Cc1ccc([N+](=O)[O-])o1`: the call was inactive.

On to `c1ccc2c(c1)-c1cccc3c1c-2cc1ccccc13`, for which the outcome was inactive. Turning to `C[C@@H](Oc1ccc(CNC(=O)c2cccnc2Oc2ccc3c(c2)OCO3)c(F)c1)C(=O)O`, the AC50 is 13600 nM (active). Regarding `OCc1ccccc1`, the outcome was inactive. `CCn1nc(C)c2c1C(=O)NCC(c1ccc(O)cc1)=N2`: the compound was called inactive. Still for that read-out and setting: under `Cc1cccc(O)c1C` stands “inactive”.
